According to PubChem BioAssay AID588849 (Broad Institute, 2011):
Potency and affinity values are given separately. Active and inactive are the calls of the source. How the calls were made is not given here.

target: CAAX prenyl protease 2 (Homo sapiens) (UniProt Q9Y256); assay: inhibition of Ras-converting CAAX protease Rce1 – biochemical, yeast membranes, quenched-peptide fluorescence, cherry-pick, dose response (AID 588849); details: yeast membrane fractions expressing human Rce1, quenched-peptide fluorescence, 4 h; series mostly up to 10 µM
Sequence (Q9Y256 whole entry, looked up): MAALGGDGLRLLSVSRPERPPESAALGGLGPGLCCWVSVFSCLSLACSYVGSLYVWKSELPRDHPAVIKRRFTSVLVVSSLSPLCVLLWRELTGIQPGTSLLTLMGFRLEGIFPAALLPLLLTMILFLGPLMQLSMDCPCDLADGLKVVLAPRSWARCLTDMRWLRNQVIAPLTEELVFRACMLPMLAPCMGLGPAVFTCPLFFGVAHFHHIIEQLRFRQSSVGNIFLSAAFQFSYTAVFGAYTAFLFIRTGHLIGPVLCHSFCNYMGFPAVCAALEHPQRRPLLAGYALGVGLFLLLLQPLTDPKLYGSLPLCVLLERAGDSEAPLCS

outcome, inactive:
COc1cccc2c(=O)c(C(=O)O)c[nH]c12
CC1(c2nnc(-c3cccc(Cl)c3)o2)CC(c2cccc(F)c2)=NO1 (stereo not drawn)
C=C(C)C1(O)OC(=O)C=C1OC (stereo not drawn)
CC(C)N1CCN(Cc2ccc(OCc3ccccc3)cc2)CC1CCO (stereo not drawn)
CCn1cc(/C=C(\NC(=O)c2ccccc2F)C(=O)N2CCOCC2)c2ccccc21
COc1cc(-c2nc3ccccn3c2/N=C/c2ccccc2)ccc1O
COc1ccc(NS(=O)(=O)c2c(C)cc(C)cc2C)cc1
COC(C/C=C/[C@H](O)[C@H](C)OCc1ccccc1)OC
C=CCc1cccc(/C=N/NC(=O)COc2ccc(-n3cnnn3)cc2)c1O
CC(=O)Oc1ccc(C(=O)Nc2ccc(S(=O)(=O)NCC3CCCO3)cc2)cc1 (stereo not drawn)
Cc1ccc(-c2cc(C)nc3nc(N)nn23)cc1
c1ccc(CNc2nc(N3CCN(Cc4ccccc4)CC3)nc3ccccc23)cc1
O=C(C(Cc1ccccc1)N1C(=O)c2ccccc2C1=O)N1c2ccccc2CCc2ccccc21 (stereo not drawn)
CC1CCN(C(=O)C2CCN(S(=O)(=O)c3ccc(-n4cnnn4)cc3)CC2)CC1
Nc1nnnn1/N=C/c1ccccc1OCc1ccc(Cl)cc1Cl
Nc1nc2c(ncn2COC(CO)CO)c(=O)[nH]1
Cc1c(C)c2ccc(OC(C)C(=O)NCCCN3CCOCC3)c(C)c2oc1=O (stereo not drawn)
CCCC(=O)N1CCN(c2ccc(NC(=O)c3cc4ccccc4o3)cc2Cl)CC1
COc1ccc(-c2cc(C(F)(F)F)nc(SCC(=O)NCc3cnn(C)c3C)n2)cc1OC
CCc1cc(=O)oc2c3c(cc(OCC(=O)NCCCC(=O)O)c12)OC(C)(C)CC3
COc1ccc(-c2ccc3oc(-c4ccc(OC)cc4)c(-c4ccc(OC)cc4)c3c2)cc1
Nc1nnnn1/N=C/c1cccc(OCc2ccccc2Cl)c1
O=C(Nc1ccccc1)n1ccc(-c2ccc(-n3ccnc3)cc2)n1
